The record followed here is PubChem BioAssay (NCI).

About 83,000 compounds went through this panel and 20% of them were active in at least one assay; those are over-represented in the sample as a whole.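 Step 1: grow cells in 96-well plates. Step 2: add test compound at a single concentration. Step 3: incubate 48 h. Step 4: record percent growth.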 Values without a mark were called inactive. Active and inactive are the calls of the source. How the source made its calls: active means growth percent below 10; inactive means the rest.

The subject of this test is HL-60(TB) leukemia. Nature of the test: NCI-60 one-dose screen, 48 h (100 = growth as untreated, 0 = no growth, -100 = all killed). The note with it: 10 µM unless noted.
With `Cc1ccc2c(c1)C(C)Cc1c(Cl)ncnc1N2C` (configuration not stated), the growth is 17.3%. On to `CCN1CCN(Cc2ccc(NC(=O)Nc3cccc(-n4ccc5c(NC(=O)c6ccccc6)nccc54)c3)cc2C(F)(F)F)CC1`, for which the growth was 112%.

Turning to `CCN1CCN(C(=O)[C@]23CC[C@@H](C)[C@H](C)[C@H]2C2=CC[C@@H]4[C@@]5(C)C/C(=C/c6cccc(OC)c6OC)C(=O)C(C)(C)[C@@H]5CC[C@@]4(C)[C@]2(C)CC3)CC1`, the growth was 2.97% (active). The figure for `COc1ccc2c(c1)nnc1c3cccnc3[nH]c21` is -31.4% (active); for `COc1ccc(-c2cc(=O)[nH]c3c(OC)c4ccccc4c(OC)c23)cc1` it is -19.8% (active). For `COc1ccc(C(=O)CSc2nc(-c3cc(OC)ccc3OC)cc(-c3ccc(OC)cc3)c2C#N)cc1`, the growth was 98.3%. As to `NC(=S)N/N=C\c1nccc2c(C(F)(F)F)cccc12`, the growth is -24.8% (active). As for `COc1cccc(-c2nc(-c3ccc(NC(=O)c4ccccc4)cc3)[nH]c2-c2ccnc(Br)c2)c1`, the figure is -34% (active).

In the case of `CCOC(=O)c1c(C)nc2c(c1N)/C(=C/c1cccs1)C(=O)N2Cc1ccccc1`, the growth is 60.4%. As for `CC(C)(C)c1ccc(S(=O)(=O)Oc2ccc(-c3sc4cc(OS(=O)(=O)c5ccc(C(C)(C)C)cc5)ccc4c3C(=O)c3ccc(OCCN4CCCCC4)cc3)cc2)cc1`, the figure is 95.3%. The figure for `Cc1cc(N(CCNc2ccnc3cc(Cl)ccc23)Cc2ccc3c(c2)OCO3)nc(N2CCCC2)n1` is -61.9% (active); for `CCC(CCC(C)C1CCC2C3CC=C4CC(O)CCC4(C)C3CCC12C)C(C)C` (configuration not stated) (tested in a mixture with another compound) it is 82.5%.
